Potency and outcome data for 23 compounds are collected here from PubChem BioAssay (NCATS).

Values joined by “and” are separate entries in the source; they are usually repeats but may differ in a detail not shown here. Identical values can stand only once. Inconclusive results are not listed. A structure can be active in one record and inactive in another. Active and inactive are the calls of the source. The call rests on the fitted dose curve; in most records, active means well fitted curve in the direction sought with a large enough effect; inconclusive means small, poorly fitted or top-dose-only effect, or another doubt; inactive means no such curve, though single readings can be large; an effect the other way counts as inactive or inconclusive.

For one test, the system named is MCC-13. Briefly: qHTS assay to identify novel small-molecules to repurpose for Merkel cell carcinoma treatment (AID 1296009). Further: nearly all actives have a fitted effect of over 60% in size. The following applies: MCC and control cell lines, CellTiter-Glo viability, 72 h; series mostly up to 46 µM. The method in brief: (§1)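 Dose-response viability screen; 72 hr exposure at 37 degree celsius; CellTiter-Glo added, 10 min room temperature, luminescence read; RLUs scaled between no-cell and DMSO wells.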
A general note: qHTS replaces the single test concentration by a dilution series.

Another test deals with C33A. Briefly: Primary qHTS to identify gynecologic anti-cancer compounds using libraries of approved drugs and bioactive compounds (AID 1345084). Further: nearly all actives have a fitted effect of over 55% in size. As to conditions: Gynecologic cancer cell panel viability, ATPlite luminescence, 48 h; series mostly up to 57.5 µM. The method in brief: (§2)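 Cell viability after 48 h drug treatment, ATPlite luminescence readout; five doses.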
In another test the test system is CASKI. The test is described as above. As to conditions: Gynecologic cancer cell panel viability, ATPlite luminescence, 48 h; series mostly up to 57.5 µM. The method in brief: as §2
(In general: In ATP-based viability assays light output follows the ATP content of the culture.)

The next test has as its system MKL-1. As to the kind of experiment: qHTS assay to identify novel small-molecules to repurpose for Merkel cell carcinoma treatment (AID 1296009). Further: nearly all actives have a fitted effect of over 60% in size. The following applies: MCC and control cell lines, CellTiter-Glo viability, 72 h; series mostly up to 46 µM. The method in brief:
as §1

A further test has as its system MKL-2. The test is described as above. The following applies: MCC and control cell lines, CellTiter-Glo viability, 72 h; series mostly up to 46 µM. The method in brief:
as §1

A further test has as its system UISO. The description is as above. The following applies: MCC and control cell lines, CellTiter-Glo viability, 72 h; series mostly up to 46 µM. Put shortly:
as §1

The next test has as its system WaGa. The test is described as above. As to conditions: MCC and control cell lines, CellTiter-Glo viability, 72 h; series mostly up to 46 µM. The method in brief:
as §1

Another test has as its system CAOV3. Briefly: Primary qHTS to identify gynecologic anti-cancer compounds using libraries of approved drugs and bioactive compounds (AID 1345084). Further: nearly all actives have a fitted effect of over 55% in size. The following applies: Gynecologic cancer cell panel viability, ATPlite luminescence, 48 h; series mostly up to 57.5 µM. Put shortly:
as §2

A further test concerns MCC-26. As to the kind of experiment: qHTS assay to identify novel small-molecules to repurpose for Merkel cell carcinoma treatment (AID 1296009). Further: nearly all actives have a fitted effect of over 60% in size. As to conditions: MCC and control cell lines, CellTiter-Glo viability, 72 h; series mostly up to 46 µM. The method in brief: as §1
Another test relates to NIH3T3. The description is as above. As to conditions: MCC and control cell lines, CellTiter-Glo viability, 72 h; at 44.8 µM (top of the series) unless noted. Put shortly:
as §1
Potency means the concentration at half of the fitted maximal effect.

On to `CN1C[C@H](CNC(=O)OCc2ccccc2)C[C@@H]2c3cccc4c3c(cn4C)C[C@H]21`, for which the Potency result in the test with MCC-13, in the test with C33A and with CASKI was “inactive” in each case.

For the compound `COC[C@@H](NC(C)=O)C(=O)NCc1ccccc1`, the Potency entry with MCC-13, with MKL-1, with MKL-2, in the test on UISO, in the test with WaGa and in the test on C33A was “inactive” in each case. The Potency entry in the test on CAOV3 and in the test with CASKI was “inactive” throughout.

Regarding `C[C@@H]1[C@@H](C(=O)C[C@H]2O[C@@H]3O[C@]4(C)CC[C@@H]5[C@H](C)CC[C@@H]([C@H]2C)[C@@]35OO4)O[C@@H]2O[C@]3(C)CC[C@H]4[C@H](C)CC[C@@H]1[C@@]24OO3`, the Potency result in the test on MCC-26 is “inactive”. The Potency in the test on MKL-1 is 14.8 µM (active); with MKL-2 it was 0.662 µM (active); with UISO, 0.372 µM (active); in the test with WaGa, 2.64 µM (active).

As for `CC[N+](CC)(CC)CC`, the Potency entry in the test with MCC-13, with MKL-1, in the test with MKL-2, in the test on UISO, in the test on WaGa and in the test with C33A was “inactive” throughout. Further, the Potency result with CAOV3 and in the test with CASKI was “inactive” throughout. Besides, the outcome in the test with NIH3T3 was inactive.

Regarding `CC(C)NCC(O)c1ccccc1Cl` (stereo unspecified), the Potency entry with MCC-13, in the test with MKL-1, in the test with MKL-2, in the test on UISO, in the test with WaGa and in the test with C33A was “inactive” each time. Also, the Potency entry in the test with CAOV3 and with CASKI was “inactive” throughout.

`CC(CCc1ccccc1)NC(C)C(O)c1ccc(O)cc1` (stereo unspecified): the Potency result in the test with MCC-13, in the test on MKL-1, in the test with MKL-2, in the test on UISO, in the test with WaGa and in the test on C33A was “inactive” throughout. Besides, the Potency result with CAOV3 and in the test on CASKI was “inactive” throughout.

For the compound `C[C@@H]1[C@@H](CC(C[C@H]2O[C@@H]3O[C@]4(C)CC[C@@H]5[C@H](C)CC[C@@H]([C@H]2C)[C@@]35OO4)C[S+](=O)([O-])c2ccc(COC(=O)N(C)C)cc2)O[C@@H]2O[C@]3(C)CC[C@H]4[C@H](C)CC[C@@H]1[C@@]24OO3` (stereo partly specified), the Potency with MKL-1 was 1.18 µM (active); with MKL-2, 0.59 µM (active); in the test with UISO it was 0.526 µM (active).

In the case of `NCC1(CC(=O)O)CCCCC1`, the Potency entry with MCC-13, with MKL-1, in the test on MKL-2, in the test on UISO, in the test on WaGa and in the test with C33A was “inactive” throughout. The Potency entry in the test on CAOV3 and in the test with CASKI was “inactive” throughout.

Consider `CC(O)(CS(=O)(=O)c1ccc(F)cc1)C(=O)Nc1ccc(C#N)c(C(F)(F)F)c1` (stereo unspecified), for which the Potency in the test with MKL-2 is 4.18 µM (active); in the test with WaGa, 8.33 µM (active). The compound was called inactive in the test with NIH3T3. Also, the Potency result with C33A, with CAOV3 and in the test with CASKI was “inactive” in each case.

Consider `C=C(C)[C@H]1Cc2c(ccc3c2O[C@@H]2COc4cc(OC)c(OC)cc4[C@@H]2C3=O)O1`, for which the Potency was 708 nM (active) in the test on C33A and 1.26 µM (active) with CASKI.

For `OCCOc1ccccc1`, the Potency entry in the test on MCC-13, with MKL-1, with MKL-2, in the test with UISO, in the test on WaGa and with C33A was “inactive” throughout. For the same compound, the Potency result in the test with CAOV3 and in the test on CASKI was “inactive” each time.

For the compound `O=C1NCN(c2ccccc2)C12CCN(CC1COc3ccccc3O1)CC2` (stereo unspecified), the Potency entry in the test on MCC-13, in the test with MKL-1, in the test on MKL-2, in the test with UISO, in the test with WaGa and in the test on C33A was “inactive” throughout. In addition, the Potency result in the test on CAOV3 and with CASKI was “inactive” in each case.

With `CCCN1CCC[C@@H]2Cc3nc(N)ncc3C[C@H]21`, the Potency result with MCC-13, in the test with MKL-2, in the test with WaGa, in the test on C33A, with CAOV3 and with CASKI was “inactive” throughout. Also, the Potency with UISO is 29.9 µM (active).

Regarding `CNC(=O)N1N=C(c2ccc(N)cc2)c2cc3c(cc2CC1C)OCO3` (stereo unspecified), the Potency result in the test with MKL-1 and in the test on C33A was “inactive” in each case. The Potency in the test on MKL-2 was 7.43 µM (active); with WaGa, 16.6 µM (active).

Take `C=C1C[C@@H]2[C@H](CC[C@]3(C)C(=O)CC[C@@H]23)[C@@]2(C)C=CC(=O)C=C12`: the Potency result with MCC-13, in the test on UISO, in the test on C33A and in the test on CASKI was “inactive” in each case. The Potency in the test with MKL-2 was 13.3 µM (active).

Take `C[C@H]1O[C@@H](O[C@H]2[C@@H](O)C[C@H](O[C@H]3[C@@H](O)C[C@H](O[C@H]4CC[C@@]5(C)[C@H](CC[C@@H]6[C@@H]5CC[C@]5(C)[C@@H](C7=CC(=O)OC7)CC[C@]65O)C4)O[C@@H]3C)O[C@@H]2C)C[C@H](O)[C@@H]1O`: the Potency in the test on MKL-1 was 0.0473 µM (active); in the test on MKL-2, 0.0237 µM (active); in the test on WaGa, 0.0211 µM (active); in the test with C33A it was 100 nM (active) and 89.1 nM (active); in the test with CAOV3, 316 nM (active) and 282 nM (active); in the test with CASKI, 398 nM (active) and 794 nM (active).

On to `Fc1ccc(C(OCCN2CCN(CCCc3ccccc3)CC2)c2ccc(F)cc2)cc1`, for which the Potency entry in the test with MCC-26 is “inactive”. Besides, the Potency was 9.44 µM (active) in the test on MKL-1; 23.5 µM (active) and 4.73 µM (active) in the test with MKL-2; 23.7 µM (active) in the test with UISO; 8.41 µM (active) in the test on WaGa.

As for `Oc1ccc(Cl)cc1Cc1ccccc1`, the Potency result in the test with MCC-13, with MKL-1, in the test on C33A, in the test on CAOV3 and in the test on CASKI was “inactive” in each case. Moreover, the Potency in the test with MKL-2 is 21.9 µM (active); with UISO it was 34.7 µM (active).

For `Clc1ccc(CCC(Cn2ccnc2)Sc2c(Cl)cccc2Cl)cc1` (stereo unspecified), the Potency result with MCC-13, in the test on MKL-1, in the test with WaGa, in the test on CAOV3 and in the test on CASKI was “inactive” each time.

Take `c1ccc2c(c1)Nc1ccccc1S2`: the Potency entry in the test on MCC-13, in the test with MKL-1, in the test on MKL-2, in the test on UISO, in the test on WaGa and in the test on C33A was “inactive” throughout. The Potency result with CAOV3 and in the test with CASKI was “inactive” in each case.

Take `O=P1(NCCCl)OCCCN1CCCl` (stereo unspecified): the Potency entry in the test with MCC-13, in the test on MKL-1, with MKL-2, in the test with UISO, with WaGa and with C33A was “inactive” in each case. In addition, the Potency result in the test with CAOV3 and in the test on CASKI was “inactive” throughout.

With `Cn1c(CCCC(=O)O)nc2cc(N(CCCl)CCCl)ccc21`, the Potency result in the test on MCC-13, in the test with MKL-1, with UISO, with C33A, with CAOV3 and in the test on CASKI was “inactive” throughout. For the same compound, in the test with WaGa, the Potency was 18.8 µM (active) and inactive.

`Cc1ccc(-c2nc3ccc(C)cn3c2CC(=O)N(C)C)cc1`: the Potency result in the test on MCC-13, with MKL-1, with MKL-2, with UISO, in the test with WaGa and in the test on C33A was “inactive” in each case. In addition, the Potency entry in the test with CAOV3 and with CASKI was “inactive” throughout.
